Measured values reported in PubChem BioAssay (Tox21).
Records with an inconclusive call do not appear. Activity calls are given as the source filed them. Unless noted, calls come from the whole dose curve.

Columns and labels:
[1] = qHTS assay to identify small molecule agonists of the vitamin D receptor (VDR) signaling pathway - cell viability counter screen (AID 743224; active = well fitted curve in the direction sought with a large enough effect in the repeat runs; an effect the other way counts as inactive or inconclusive; note: series mostly up to about 63 µM; % is set by controls: 0 for no effect and ±100 for the full control effect; nearly all actives have a fitted effect of over 50% in size)
Outline: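 VDR-bla cells, 4 h after plating, exposed to compounds for 16 h at 37C; viability then read in the same wells as CellTiter-Glo luminescence after 30 min at room temperature, following the bla FRET read.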

[2] = qHTS assay to identify small molecule antagonists of the vitamin D receptor (VDR) signaling pathway - cell viability counter screen (AID 743225; active = well fitted curve in the direction sought with a large enough effect in the repeat runs; an effect the other way counts as inactive or inconclusive; note: % is set by controls: 0 for no effect and ±100 for the full control effect; nearly all actives have a fitted effect of over 50% in size)
Outline: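 Read-out: CellTiter-Glo luminescence measured 30 min after reagent addition at room temperature. Cells were VDR-bla HEK 293T exposed 16 h at 37C, 5% CO2, to compound with 3 nM final calcitriol agonist.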

[3] = qHTS assay to identify small molecule agonists of the NFkB signaling pathway (AID 1159509; active = well fitted curve in the direction sought with a large enough effect in the signal ratio in the repeat runs, not every such curve was filed as active; the % refers to the signal ratio; note: series mostly up to about 61 µM; % is set by controls: 0 for no effect and ±100 for the full control effect)
Outline: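 ME-180 NFkB-bla, 2,000 cells/well, overnight plating; cpd pinned in DMSO, 5 h 37 C; B/G FRET substrate 1.5 h RT; ex 405, em 460/530 nm.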

[4] = qHTS assay to identify small molecule agonists of the NFkB signaling pathway - cell viability counter screen (AID 1159515); note: series mostly up to about 61 µM; % is set by controls: 0 for no effect and ±100 for the full control effect; nearly all actives have a fitted effect of over 55% in size
Outline: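 NFkB-bla ME-180 cells, 2,000/well, plated overnight at 37 C; compound added for 5 hr at 37 C. Viability read in the same wells as the bla reporter, by CellTiter-Glo luminescence after 30 min at room temperature.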

[5] = qHTS assay to identify small molecule agonists of the endoplasmic reticulum stress response signaling pathway (AID 1159516; active = well fitted activation curve with a large enough effect in the signal ratio in the repeat runs, not every such curve was filed as active; the % refers to the signal ratio; note: % is set by controls: 0 for no effect and ±100 for the full control effect)
Outline: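 CellSensor ESRE-bla HeLa cells, 1,500 per well, plated overnight, then exposed to compounds for 5 hr at 37 C. Beta-lactamase reporter read with LiveBLAzer B/G FRET substrate after 2 hr at room temperature, 405 nm excitation, 460 and 530 nm emission.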

[6] = qHTS assay to identify small molecule agonists of the endoplasmic reticulum stress response signaling pathway - cell viability counter screen (AID 1159517);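 note: HeLa cells carrying an ER stress response element beta-lactamase reporter; series mostly up to about 61 µM; % is set by controls: 0 for no effect and ±100 for the full control effect; nearly all actives have a fitted effect of over 50% in size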
Outline: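 HeLa cells carrying an ESRE-driven beta-lactamase reporter receive compound for 5 hr at 37 C. Cell viability is then gauged with CellTiter-Glo by luminescence, 30 min at room temperature.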

[7] = molecular target: Nuclear receptor ROR-gamma (Homo sapiens) (UniProt P51449); experiment: qHTS assay to identify small molecule antagonists of the retinoid-related orphan receptor gamma (ROR-gamma) signaling pathway (AID 1159521; active = well fitted curve in the direction sought with a large enough effect in the repeat runs; an effect the other way counts as inactive or inconclusive;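 note: CHO cells with doxycycline inducible ROR-gamma driving an RORE luciferase reporter; top concentration of the series differs between compounds; % is set by controls: 0 for no effect and ±100 for the full control effect; nearly all actives have a fitted effect of over 50% in size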)
Outline: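 CHO Tet-on RORγ, RORE-luc reporter. Cpd 2 h pre-incubation, then dox hyclate 1 uM final, 16 h, 37 C/5% CO2. ONE-Glo luminescence; decrease = antagonist.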

[8] = qHTS assay to identify small molecule agonists of the AP-1 signaling pathway - cell viability counter screen (AID 1159525); note: nearly all actives have a fitted effect of over 55% in size
Outline: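 Luminescent ATP readout (Cell Titer Glo, 30 min RT), normalised to DMSO and tetra n-octyl ammonium bromide controls. Cells were ME-180 AP-1-bla in 0.5% dialyzed FBS Opti-MEM, with a 5 h, 37 °C compound exposure.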

[9] = qHTS assay to identify small molecule agonists of the AP-1 signaling pathway (AID 1159526); note: % is set by controls: 0 for no effect and ±100 for the full control effect
[10] = qHTS assay to identify small molecule antagonists of the retinoid-related orphan receptor gamma (ROR-gamma) signaling pathway - cell viability counter screen (AID 1159520; active = well fitted curve in the direction sought with a large enough effect in the repeat runs; an effect the other way counts as inactive or inconclusive)
Outline: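 Cytotoxicity was read from cellular ATP (CellTiter-Glo luminescence) after 16 hr at 37 C with 1 uM doxycycline induction. The inducer was added 2 hr after compound transfer to Tet-on ROR gamma CHO cells.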

COc1cc(C)c(Cc2cnc(N)nc2N)cc1OC
inactive: outcome [1] | outcome [2] | outcome [3] | outcome [4] | outcome [5] | outcome [6] | Potency [7] | outcome [8] | Potency [9]

CC(CN=Cc1ccccc1O)N=Cc1ccccc1O (stereo not given)
inactive: outcome [1] | outcome [3] | outcome [4] | outcome [5] | outcome [6] | Potency [7] | outcome [8] | Potency [9]

Clc1ccccc1-c1nc(-c2ccncc2)no1
inactive: outcome [1] | outcome [2] | outcome [3] | outcome [4] | outcome [5] | outcome [6] | Potency [10] | outcome [8] | Potency [9]

CCOC(=O)CC(O)(CC(=O)OCC)C(=O)OCC
inactive: outcome [1] | outcome [2] | outcome [3] | outcome [4] | outcome [5] | outcome [6] | Potency [7] | outcome [8] | Potency [9]

c1ccc(-c2ccc(-c3ccccc3)cc2)cc1
inactive: outcome [1] | outcome [2] | outcome [3] | outcome [4] | outcome [5] | outcome [6] | activity, negative = cytotoxicity [10] 4.58% [at 19 µM] | viability change, negative = cytotoxic [8] 1.74% [at 15.8 µM] | activation [9] -13.1% [at 15.8 µM]

O=C(O)c1cc(C(=O)O)cc([N+](=O)[O-])c1
inactive: outcome [1] | outcome [2] | outcome [3] | outcome [4] | outcome [5] | outcome [6] | Potency [7] | outcome [8] | Potency [9]

CC(C)=CCC/C(C)=C/C=N/O
inactive: outcome [1] | outcome [3] | outcome [4] | outcome [5] | outcome [6] | Potency [7] | outcome [8] | Potency [9]

CC(=O)c1ccc(Cl)c(Cl)c1Cl
inactive: outcome [1] | outcome [2] | outcome [3] | outcome [4] | outcome [5] | outcome [6] | Potency [10] | outcome [8] | Potency [9]

CC(CCl)OC(C)CCl (stereo not given)
inactive: outcome [1] | outcome [2] | outcome [3] | outcome [4] | outcome [5] | outcome [6] | Potency [7] | outcome [8] | Potency [9]

C=C[Si](OCC)(OCC)OCC
inactive: outcome [1] | outcome [3] | outcome [4] | outcome [5] | outcome [6] | Potency [7] | outcome [8] | Potency [9]

CC(O)CN (stereo not given)
inactive: outcome [1] | outcome [2] | outcome [3] | outcome [4] | outcome [5] | outcome [6] | Potency [7] | outcome [8] | Potency [9]

CCCCCO
inactive: outcome [1] | outcome [2] | outcome [3] | outcome [4] | outcome [5] | outcome [6] | Potency [7] | outcome [8] | Potency [9]

CC(O)C(C)O (stereo not given)
inactive: outcome [2] | outcome [3] | outcome [4] | outcome [5] | outcome [6] | Potency [10] | outcome [8] | Potency [9]

NCCOCCOCCN
inactive: outcome [1] | outcome [2] | outcome [3] | outcome [4] | outcome [5] | outcome [6] | Potency [7] | outcome [8] | Potency [9]

O=C1CCCN1CCO
inactive: outcome [1] | outcome [2] | outcome [3] | outcome [4] | outcome [5] | outcome [6] | Potency [10] | outcome [8] | Potency [9]

Cc1ccc2c(Cl)cc(Cl)c(O)c2n1
inactive: outcome [1] | outcome [2] | outcome [3] | outcome [4] | outcome [5] | outcome [6] | Potency [7] | outcome [8] | Potency [9]

CC(C)(C)N
inactive: outcome [1] | outcome [2] | outcome [3] | outcome [4] | outcome [5] | outcome [6] | Potency [7] | outcome [8] | Potency [9]

OCCc1ccncc1
inactive: outcome [1] | outcome [2] | outcome [3] | outcome [4] | outcome [5] | outcome [6] | Potency [7] | outcome [8]

CC(C)(C)c1cc(C=O)cc(C(C)(C)C)c1O
inactive: outcome [1] | outcome [2] | outcome [3] | outcome [4] | outcome [5] | outcome [6] | Potency [7] | outcome [8] | Potency [9]

O=C(O)CNc1ccccc1
inactive: outcome [1] | outcome [2] | outcome [3] | outcome [4] | outcome [5] | outcome [6] | Potency [7] | outcome [8] | Potency [9]

C=CC(C)CCC=C(C)C (stereo not given)
inactive: outcome [1] | outcome [2] | outcome [3] | outcome [4] | outcome [5] | outcome [6] | Potency [10] | outcome [8] | Potency [9]

N#C[C@@H]1CC(F)(F)CN1C(=O)CNC1CC2CCC(C1)N2c1ncccn1 (stereo not given in full)
inactive: outcome [2] | outcome [3] | outcome [4] | outcome [5] | outcome [6] | Potency [10] | outcome [8] | Potency [9]

C1=COCCC1
inactive: outcome [1] | outcome [2] | outcome [3] | outcome [4] | outcome [5] | outcome [6] | Potency [7] | outcome [8] | Potency [9]

C[C@H](N)C(=O)N[C@@H](C)C(=O)NC1[C@H]2CN(c3nc4c(cc3F)c(=O)c(C(=O)O)cn4-c3ccc(F)cc3F)C[C@@H]12 (stereo not given in full)
inactive: outcome [1] | outcome [2] | outcome [3] | outcome [4] | outcome [5] | outcome [6] | Potency [7] | outcome [8] | Potency [9]

NC(=O)c1ccccc1
inactive: outcome [1] | outcome [2] | outcome [3] | outcome [4] | outcome [5] | outcome [6] | Potency [7] | outcome [8] | Potency [9]

CC(COc1ccccc1)NC(C)C(O)c1ccc(O)cc1 (stereo not given)
inactive: outcome [2] | outcome [3] | outcome [4] | outcome [5] | outcome [6] | Potency [10] | outcome [8]

C[C@H]1C[C@H]2[C@@H]3CCC4=CC(=O)C=C[C@]4(C)[C@@]3(F)[C@@H](O)C[C@]2(C)[C@@]1(O)C(=O)COP(=O)(O)O
inactive: outcome [1] | outcome [2] | outcome [3] | outcome [4] | outcome [5] | outcome [6] | Potency [10] | outcome [8] | Potency [9]
